Source: PubChem BioAssay (NCI)
Where “and” joins values, the source holds several entries; their conditions need not be identical. Identical values can stand only once. This is part of a sample that, as a whole, favours compounds with a hit. Of some 83,000 tested, about 20% had one in any assay.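 Values shown are percent growth following 48 h exposure of cells in 96-well plates to a single concentration of compound; below 10 was considered active.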 Calls of active or inactive are those of the source.

Experiments:
Assay in all cases: NCI-60 one-dose screen, 48 h (100 = growth as untreated, 0 = no growth, -100 = all killed)
Conditions in all cases: 10 µM unless noted
[1] = tested on: SK-MEL-2 melanoma
[2] = tested on: EKVX NSCLC
[3] = tested on: SN12C renal
[4] = tested on: UO-31 renal
[5] = tested on: TK-10 renal
[6] = tested on: ACHN renal
[7] = tested on: CAKI-1 renal
[8] = tested on: A498 renal
[9] = tested on: CCRF-CEM leukemia
[10] = tested on: MOLT-4 leukemia

Measured: growth

Cc1ccc2c(n1)C(=O)C(Cl)=C(Nc1ccc(C(=O)OC(C)(C)C)cc1)C2=O
inactive: [1] 116% [9.25 µM] | [2] 76.5% [9.25 µM] | [3] 88% [9.25 µM] | [4] 46.4% [9.25 µM] | [5] 83.9% [9.25 µM] | [8] 110% [9.25 µM]
active: [6] -21.5% [9.25 µM] | [7] -34.8% [9.25 µM] | [9] -23.2% [9.25 µM] | [10] -6.96% [9.25 µM]

COc1ccc(/C=N/NC(=O)c2c(N)nn(C)c2Nc2ccccc2)cc1Oc1ccccc1
inactive: [1] 101% | [2] 88.1% | [3] 95.5% | [4] 71.7% | [5] 102% | [6] 95.8% | [7] 86.6% | [8] 98.6% | [9] 94.3% | [10] 90.4%

COc1cc(/C=C2/C(=O)Nc3ccc(Cl)cc32)ccc1OCc1ccc(Cl)cc1
inactive: [1] 107% | [2] 88.5% | [3] 88.9% | [4] 74.3% | [5] 129% | [6] 52.7% | [7] 83.3% | [8] 93.4% | [9] 69.5% | [10] 76.7%

CN(C)CC(=O)Nc1nc(-c2cccc(NS(=O)(=O)c3cccc4c(N(C)C)cccc34)c2)cs1
inactive: [1] 94.1% | [2] 68.9% | [3] 75.3% | [4] 70.4% | [5] 107% | [6] 88.2% | [7] 78.8% | [8] 101% | [9] 83.7% | [10] 80.4%

Cc1[nH]c(C(=O)Nc2ccc(S(=O)(=O)N3CCCCC3)cc2OCCOCCOCCOCCOCCOCCOCCOCCOCCOc2cc(S(=O)(=O)N3CCCCC3)ccc2NC(=O)c2[nH]c(C)c3c2CCCCC3=O)c2c1C(=O)CCCC2
inactive: [2] 44% | [3] 23.1% | [4] 40.5% | [6] 67.5% | [7] 15.9% | [9] 38.4% | [10] 11.8%
active: [1] -11.7% | [5] 8.54% | [8] -42.9%

COc1cc2c3c(cc4c5c(ccc4c3c1OC)OCO5)N(CCN(C)C)C2=O
active: [1] -44.5% | [2] -22% | [3] -5.44% | [4] -53.9% | [5] -4.01% | [6] -51.4% | [7] -26.6% | [8] -77.6% | [9] 1.57% | [10] 3.85%

CN(C)S(=O)(=O)c1ccc(-c2nc(C(Cl)Cl)nc3cc(-c4ccc(F)cc4)nn23)cc1
active: [1] 9.25% | [6] 5.28% | [7] 3.68% | [10] 3.19%
inactive: [2] 22.7% | [3] 24.3% | [4] 44.3% | [5] 29.5% | [8] 49.7% | [9] 21.7%

C/C=C/CC(C)C(O)[C@H](NC(=O)[C@@H]1CCCN1C(=O)[C@](C)(CC)NC(=O)CCCCCCCCC)C(=O)N[C@@](C)(CC)C(=O)N[C@@H](CCC(N)=O)C(=O)N[C@H](CCC(N)=O)C(=O)NC(C)(C)C(=O)NC(C)(C)C(=O)N[C@@H](CCC(N)=O)C(=O)N[C@H](CC(C)C)C(=O)N[C@H](CO)CC(C)C (stereo not given in full)
12.7% (inactive) and -50.9% (active): [8]
49.5% (inactive) and -8.22% (active): [10]
108% (inactive) and -50% (active): [1]
55.2% (inactive) and -79.7% (active): [4]
60.2% (inactive) and -40% (active): [9]
28.8% (inactive) and -51.5% (active): [3]
107% (inactive) and -11.3% (active): [5]
55.1% (inactive) and -69.6% (active): [2]
42% (inactive) and -69.1% (active): [7]
76.8% (inactive) and -79.3% (active): [6]

O=C(O)c1ccc(-n2c(=O)n(-c3cccc(C(F)(F)F)c3)c(=O)c3cc(-c4ccc(F)cc4F)ccc32)cc1
active: [1] -32% | [2] 5.67% | [3] -5.12% | [4] 8.03% | [5] 4.33% | [6] 1.36% | [7] -6.76% | [8] -20.5% | [10] 4.7%
inactive: [9] 19.5%

O=C(CCCCCC/C=C\c1csc(Br)n1)NO
inactive: [1] 101% | [2] 94% | [3] 98.2% | [4] 60.6% | [5] 59.4% | [6] 82.8% | [7] 78.7% | [8] 87.1% | [9] 52.7% | [10] 63.7%

CN(C)c1ccc(-c2cc(-c3c[nH]c4ccccc34)nc(N)c2C#N)cc1
inactive: [2] 61.8% | [3] 43.1% | [4] 44.6% | [5] 72.9% | [6] 47.1% | [7] 24.1% | [9] 30% | [10] 35.4%
active: [1] -0.536% | [8] -0.675%

O=C1[C@H]2Cc3c([nH]c4ccccc34)[C@H](c3ccc(Cl)cc3)N2C(=O)CN1C1CCN(CC2CCCCC2)CC1
inactive: [1] 98.2% | [2] 81.5% | [3] 69.7% | [4] 39.1% | [5] 112% | [6] 74.8% | [7] 37.9% | [8] 80.4% | [9] 39.3% | [10] 35.1%

O=C1Nc2ccccc2/C1=C/c1ccc(OCC(=O)c2ccccc2)cc1
inactive: [1] 113% | [2] 100% | [3] 93.9% | [4] 69.5% | [5] 125% | [6] 96.6% | [7] 86.9% | [8] 104% | [9] 98.1% | [10] 97.8%

Cc1cc(C)cc(NC2=C(Cl)C(=O)c3nc(C)ccc3C2=O)c1
active: [3] 8.28% | [4] 0.909% | [6] 2.41% | [9] 7.91%
inactive: [1] 85.5% | [2] 55.1% | [5] 128% | [7] 89.6% | [8] 88.3% | [10] 24.6%

CCOP(=O)(OCC)OC[C@]12CCC(C)(C)C[C@H]1C1=CC[C@@H]3[C@@]4(C)CC[C@H](OP(=O)(OCC)OCC)C(C)(C)[C@@H]4CC[C@@]3(C)[C@]1(C)CC2
inactive: [1] 88.2% | [2] 55% | [3] 55.3% | [4] 34.2% | [5] 67.4% | [6] 67.2% | [7] 45.9% | [8] 79.8% | [9] 49.2% | [10] 32.7%

C#Cc1nc(/C=C\CCCCCCC(=O)NO)cs1
inactive: [1] 92.1% | [2] 82.9% | [3] 80.9% | [5] 42% | [6] 11.3% | [8] 34.2%
active: [4] -76.2% | [7] -20.2% | [9] -40.5% | [10] -24.6%

COc1cc(OC)cc(-c2cc(-c3c[nH]c4ccccc34)nc(-c3c[nH]c4ccccc34)c2C#N)c1
inactive: [1] 88.4% | [2] 91.5% | [3] 95.1% | [4] 71.3% | [5] 124% | [6] 97.2% | [7] 91% | [8] 96.7% | [9] 97.2% | [10] 98.6%

COc1cc(C(=O)c2cc(C(C)=O)c3c(C)cccn23)cc(OC)c1OC
active: [8] -10.4%
inactive: [1] 98.9% | [2] 99% | [3] 80.9% | [4] 75.6% | [5] 108% | [6] 97.9% | [7] 84.5% | [9] 96.1% | [10] 92.5%

N#Cc1cnc2ccc(-c3cnc4n[nH]nc4c3)cc2c1N1CCc2cc(F)c(Cl)cc21
active: [1] -22.6% | [2] 3.17% | [4] 2.18% | [5] -11.4% | [7] 6.12% | [8] -11.8% | [10] -1.31%
inactive: [3] 14.8% | [6] 13.6% | [9] 10.6%

COc1ccc2[nH]cc(/C=N/Nc3ccnc4cc(Cl)ccc34)c2c1
active: [1] -83.6% | [2] -96.5% | [3] -100% | [4] -100% | [5] -96.5% | [6] -100% | [7] -99.9% | [8] -98.6% | [9] -42.8% | [10] -48.4%

COC(=O)c1cccc(NC2=C(Cl)C(=O)C(C)=C(C)C2=O)c1
active: [9] 6.54%
inactive: [1] 98% | [2] 92.2% | [3] 92.6% | [4] 89.4% | [5] 150% | [6] 104% | [7] 94.2% | [8] 87.7% | [10] 11.3%

Oc1ccc(-c2nc3ccc(/C(=N\N=C\c4ccc(Cl)cc4)c4ccccc4)cc3[nH]2)cc1
inactive: [1] 90.6% | [2] 98.9% | [3] 83.5% | [4] 63.5% | [5] 105% | [6] 86.8% | [7] 76.1% | [8] 65.7% | [9] 21.6% | [10] 57%

Cc1cccc(N2CCN(C3=C(Cl)C(=O)c4ncccc4C3=O)CC2)c1
active: [6] -32.9% | [9] 4.71% | [10] 9.85%
inactive: [1] 99.9% | [2] 104% | [3] 75.1% | [4] 18.3% | [5] 117% | [7] 52% | [8] 103%

CN1CCN(c2ccc(Nc3nc(NCCCNS(=O)(=O)c4ccc(Cl)cc4)c4sccc4n3)cc2)CC1
inactive: [2] 50.8% | [3] 36.7% | [7] 10.8% | [8] 19.7% | [9] 13%
active: [1] -9.34% | [4] -58.9% | [5] 9.93% | [6] 6.32% | [10] 4.92%

CCN(CC)CCOc1ccc(C(=C(C)c2ccc(OC)cc2)c2ccc(OCCN(CC)CC)cc2)cc1
active: [1] -36.7% | [4] -75.1% | [6] -34.1% | [7] -18.2% | [8] -29% | [9] -10.8% | [10] 1.17%
inactive: [2] 39.1% | [3] 34.6% | [5] 18.8%
